Compound activity from PubChem BioAssay.
ERAP1 inh – blocks human ERAP1 aminopeptidase activity; Q9NZ08; recombinant ERAP1, Leu-AMC fluorescence, 60 min; inhibition, % at 10.7 µM; 340,000 tested, 0.15% active;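 active = mean replicate inhibition of at least 30%, or all replicates individually reaching that 30% level; inactive = mean below 30% and not every replicate reaching it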;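 also: 0% = neutral control wells and 100% = L-leucinethiol positive control wells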
INS-1E GSIS act – primary screen for activators of insulin secretion dependent on glucose, INS-1E cells, GLuc reporter luminescence | AID 743287 | activation, % at 16.6 µM | INS-1E GLuc reporter insulin secretion, 2-3 h | 370,000 tested, 0.61% active;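 active = lowest replicate activation of at least 40%, so every replicate reaches that level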;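 also: 0% = median of neutral control wells and 100% = median of IBMX positive control wells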
CaV13 FRET inh – Disruptors of the CACNA1D IQ motif to Ca2+-dependent inactivation inhibitor domain association, primary screening, Förster resonance energy transfer in intact living …; HEK cells, CFP/YFP FRET ICDI-IQ, plate reader, 10 min; percent FRET-ratio fall versus neutral wells; inhibition, % at 12.3 µM; 340,000 tested, 0.098% active; AID 743397;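 active = mean replicate inhibition of at least 30% and at least 1% of replicates passing that level; inconclusive = only one of the two criteria is met; inactive = neither criterion is met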;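 also: 0% = median of the neutral control wells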
DENV2 CPE rescue – protects cells from dengue virus 2 cytopathic effect. CPE inhibition, % at 9.99 µM. DENV2-infected cells, cytopathic effect rescue, plate reader. 350,000 tested, 1.7% active; in the data active = CPE inhibition above about 20%, passing the limit was not always enough; inconclusive = no clear call, values can overlap the other calls; tested in BHK-21 cells;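 also: 0% = median of neutral control wells and 100% = median of positive control wells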
Ecoli rRNA inh – inhibits bacterial ribosomal RNA function over humanized ribosomes; AID 720706; GFP signal change (wild-type ribosome), % (concentration not given with the values); 350,000 tested, 1.6% active; E. coli WT GFP vs humanized-ribosome RFP mutants, fluorescence, 24 h; hits give low values; DMSO median 0, no signal -100;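 active = significant combined selectivity score with lowered wild-type GFP, culture density cut under 30%, mutant RFP and density less affected; inactive = any of these conditions unmet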
PGC1a acetyl inh – modulators of PGC1a acetylation; AID 651687; U2OS PGC1a acetylation, AlphaScreen anti-acetyl-lysine; with virally co-expressed GCN5 acetyltransferase; inhibition, % at 15.6 µM; 350,000 tested, 0.17% active;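 active = every replicate shows inhibition of at least 40%; inconclusive = mean inhibition at least 40% but some replicate below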;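 also: 0% = neutral control wells and 100% = positive control wells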
Active calls of the source: *; ? = inconclusive; / = no result shown. The list is not random: actives were taken first. Their share in the collection is about 3.2%.

SMILES	ERAP1 inh	INS-1E GSIS act	CaV13 FRET inh	DENV2 CPE rescue	Ecoli rRNA inh	PGC1a acetyl inh
COc1cc(C(=O)NC(=S)Nc2ccc3c(c2)OCO3)cc(OC)c1OC	1	-1	-20	?	13	4
C[C@@H]1CCCCO[C@@H](CN(C)C(=O)Cc2ccccc2)[C@@H](C)CN([C@H](C)CO)C(=O)c2cc(NS(=O)(=O)c3ccc(Cl)cc3)ccc2O1	5	7	/	25*	4	-2
O=C(c1cnccn1)N1CC(=O)N2[C@H](CO)[C@H](c3ccc(C#CC4CCCC4)cc3)[C@H]2C1	-3	3	/	?	2	-5
C[C@H](CO)N1C[C@H](C)[C@H](CN(C)Cc2ccc(Cl)c(Cl)c2)Oc2ccc(NS(=O)(=O)c3cn(C)cn3)cc2C1=O	2	-5	/	2	-6	1
Cc1noc(C)c1NC(=O)Nc1cccc2c1O[C@@H](CN(C)Cc1ccc(C(=O)O)cc1)[C@@H](C)CN([C@@H](C)CO)C2=O	3	7	/	45*	1	1
O=C(NC12CC3CC(CC(C3)C1)C2)N1CCN(c2ncccn2)CC1	/	-4	-3	-8	-21*	/
CCCCCCCCOC(=O)C1=C(C)Nc2nnnn2C1c1cccs1 (stereo unspecified)	/	43*	-8	/	/	-8
C[C@H]1CN([C@@H](C)CO)C(=O)c2cc(-c3ccccc3)cnc2O[C@@H]1CN(C)C	0	17	/	3	4	4
COc1ccccc1CNC(=O)C[C@H]1C[C@@H]2c3cc(N(C)C)ccc3O[C@@H]2[C@H](CO)O1	0	-1	/	-2	3	-2
CCCCC(=O)NC(=S)Nc1cccc(NC(=O)c2ccccc2)c1	-1	-3	-6	-1	-19*	7
CCCc1[nH]n(-c2nc3ccccc3s2)c(=O)c1C=NCC1CCCO1 (stereo unspecified)	1	-13	-5	/	-25*	0
COc1ccc(S(=O)(=O)N(C)C[C@@H]2Oc3ccc(NC(=O)Nc4ccccc4)cc3C(=O)N([C@H](C)CO)C[C@H]2C)cc1	0	-7	/	-4	-10	-2
COC(=O)c1ccccc1NC(=O)c1nc(S(=O)(=O)Cc2ccccc2)ncc1Cl	1	21	-15	2	5	/
O=C(C[C@@H]1C[C@@H]2c3cc(NC(=O)Nc4ccc(F)cc4)ccc3O[C@@H]2[C@@H](CO)O1)NC1CCCCC1	/	-10	/	-5	-2	-1
CCN(c1ccccc1)S(=O)(=O)c1cc(OC)ccc1OC	/	30	-4	/	/	-37
CN1C(=O)[C@H]2[C@@H](/C=C/c3ccccc3)N3C(=O)CN(CCO)C(=O)[C@@]3(Cc3ccccc3)[C@H]2C1=O	-1	/	-11	9	/	0
COc1ccc(C(=O)NNC(=O)c2ccc3ccccc3c2O)cc1	-1	3	-2	-2	-24*	/
CCOc1ccc(CN(C)CC(=O)Nc2cccc3ccccc23)cc1OC	-6	-16	-1	12	-24*	-5
Cc1ccc(S(=O)(=O)Nc2ccc3c(c2)C(=O)N([C@@H](C)CO)C[C@@H](C)[C@H](CN(C)S(=O)(=O)c2cccs2)OCCCC[C@H](C)O3)cc1	-3	-2	/	-5	1	-2
COc1cccc(-c2ccc([C@H]3[C@@H](CO)N4CCCCN(CC5CCOCC5)C[C@@H]34)cc2)c1	-1	/	/	2	/	-2
C[C@H]1CN([C@@H](C)CO)C(=O)Cc2cc(NC(=O)Nc3ccc(F)cc3)ccc2O[C@H]1CN(C)Cc1ccc(-c2ccccc2)cc1	0	-14	/	50*	0	-5
COc1cccc(C#Cc2cnc3c(c2)C(=O)N([C@@H](C)CO)C[C@@H](C)[C@@H](CN(C)C(=O)C2CCC2)O3)c1	-2	-12	/	25*	-1	-18
CCOC(=O)N1CCN(C2=C(NS(=O)(=O)c3ccc(Br)cc3)C(=O)c3ccccc3C2=O)CC1	-3	/	-6	-7	-8	-11
C[C@H]1CCCCO[C@@H](CN(C)C(=O)CCC(F)(F)F)[C@@H](C)CN([C@@H](C)CO)C(=O)c2cc(NS(C)(=O)=O)ccc2O1	3	8	/	0	1	33
